Autofluor counter = flagged as autofluorescent in microsphere protease counterscreen; compound autofluorescence counterscreen, microsphere flow cytometry; active compounds read high; fluorescence intensity (no concentration beside the values); 360,000 tested, 3.1% active; in the data active = fluorescence intensity above about 16000; inconclusive = no clear call, values can overlap the other calls
BoNT F protease = blocks Botulinum neurotoxin F light chain protease; Multiplex microsphere protease cleavage assay, flow cytometry; inhibition, % at 10 µM; 360,000 tested, 0.22% active; in the data active = inhibition above about 35%, passing the limit was not always enough; inconclusive = no clear call, values can overlap the other calls; also: plate controls were buffer without enzyme for full effect and enzyme alone for no effect
SARS 3CLpro inh = SARS-CoV 3CLpro protease inhibition; P0C6X7; recombinant SARS-CoV 3CLpro, quenched FRET peptide cleavage; inhibition, % at 6 µM; 290,000 tested, 0.14% active; AID 1706; in the data active = inhibition above about 12%
Anthrax LF inh2 = blocks Bacillus anthracis lethal factor protease; P15917; multiplex microsphere protease cleavage assay, LF; inhibition, % at 10 µM; 360,000 tested, 0.12% active; AID 588501; also: plate controls were buffer without enzyme for full effect and enzyme alone for no effect
CCHFV vOTU inh = CCHFV vOTU protease inhibition | AID 651958 | 370,000 tested, 0.55% active | inhibition, % at 11.5 µM | Pep-AMC fluorescence; in the data active = inhibition above about 30%; also: 0% = vehicle wells with enzyme and 100% = no enzyme wells
BoNT-A LC inh2 = BoNT A light chain protease inhibition; inhibition, % at 10 µM; 360,000 tested, 0.17% active; multiplex microsphere protease substrate cleavage, flow cytometry; AID 588499; also: plate controls were buffer without enzyme for full effect and enzyme alone for no effect
Starred values were filed as active, the others as inactive; ? = inconclusive; nt = no result given. In the library only some 3.9% were active in any assay of this set; here they are far more common. Rule as the data show it, unless noted: active = inhibition above about 30%; inconclusive = no clear call, values can overlap the other calls; inactive = below that.

SMILES	Autofluor counter	BoNT F protease	SARS 3CLpro inh	Anthrax LF inh2	CCHFV vOTU inh	BoNT-A LC inh2
C=C(C)CSc1nnc(-c2ccc(OC)c(OC)c2)n1N	15658	4	0	3	-2	3
Cc1ccc(S(=O)(=O)N(CC(=O)Nc2cccc([N+](=O)[O-])c2)C(=O)N2CCN(C)CC2)cc1	16418*	-76	nt	-13	-3	-45
Cc1ccc(-c2nc3c4ccccc4ccn3c2Cc2cccc(F)c2)cc1	nt	nt	nt	nt	19	nt
COc1ccc(Cc2nnc(SCC(=O)NC(C)c3ccccc3)o2)cc1 (centres undefined)	22651*	1	-3	1	-3	2
O=C(CN1C(=O)NC2(CCCc3ccccc32)C1=O)NC1CCCCC1 (centres undefined)	5006	-2	nt	4	0	4
CCn1c(=O)c(C(=O)NCc2ccccc2)c(O)c2ccccc21	3293	7	4	48*	-12	-1
O=C(Cc1ccccc1)N1CCCC1c1ccccc1 (centres undefined)	21410*	-6	-2	-2	-2	-2
Cc1onc(-c2ccccc2Cl)c1C(=O)Nc1ccc(F)c(F)c1	22619*	-3	1	-14	4	0
Cc1cccc2sc(NC(=O)CSCc3ccccc3)nc12	23019*	1	1	-1	-7	?
COc1cc(Cl)c(C)cc1NC(=O)CSc1ccc(C)cc1	23633*	-4	4	0	nt	-3
Cc1oc(C(=O)O)cc1COc1ccc2c3c(c(=O)oc2c1C)CCC3	16185*	-5	1	0	-8	0
CN(C)S(=O)(=O)c1ccc(NC(=O)CN2CCCc3ccccc32)cc1	10953	-17	1	-7	-6	2
Cc1c(C(=O)Nc2cccc([N+](=O)[O-])c2)csc1-c1ccccc1	16284*	-4	5	-8	-2	-1
Cc1cccc(NC(=O)/C(C#N)=C\c2cccnc2)c1	17179*	-2	-3	0	-8	-2
Cc1nn(CCc2n[nH]c(=S)n2C)c(C)c1Br	15320	8	-3	-3	-3	3
CCCCn1c(SCC(=O)NCc2ccco2)nc2c(sc3ccccc32)c1=O	22504*	-1	2	-1	0	?
O=C(N/N=C/C(Br)=C\c1ccccc1)c1n[nH]c2c1CCC2	25111*	-7	-7	-3	1	-5
CCn1nc(NC(=O)c2ccncc2)c2cc3cc(C)ccc3nc21	4495	?	-1	-2	21	2
C/C(=N\Nc1nnc(C)c(=O)[nH]1)C(=O)O	23478*	-1	4	-6	-2	0
NC1=NC2(CCCCC2)N(c2cccc(Cl)c2)C(N)=N1	16971*	-3	3	-1	9	-1
CCOC(=O)c1cccnc1SCC(=O)Nc1ccc(C)cc1	3938	-5	6	0	-9	0
Cc1nn(CCc2n[nH]c(=S)n2C2CCCCC2)c(C)c1Br	26154*	-7	1	-3	-5	-9
O=C(CSc1nc2ccccc2c(=O)n1NC(=O)Cc1ccccc1)NCCc1ccccc1	21231*	3	-2	-2	-9	3
COCCNC(=O)c1cccc(OC2CCN(Cc3cccc(SC)c3)CC2)c1	3684	?	-5	3	8	-3
Cc1ccccc1OCCN1C(=O)NC2(CCc3ccccc32)C1=O (centres undefined)	20031*	1	1	0	-4	1
SMILES	Autofluor counter	BoNT F protease	SARS 3CLpro inh	Anthrax LF inh2	CCHFV vOTU inh	BoNT-A LC inh2
Cc1ccsc1C(=O)OCc1nc2ccccc2c(=O)[nH]1	19317*	10	4	-3	5	9
Cc1ccsc1-c1ccnc(-n2cccc2)n1	16296*	-2	6	-2	-3	-1
CCOC(=O)c1oc2ccccc2c1NC(=O)c1ccc2c(c1)OCO2	24146*	-5	0	-2	-4	-4
Cc1nc2ccccc2c2nc(NC(=O)Cc3ccccc3)nn12	17263*	-7	-2	-8	-6	?
O=C(NNC(=S)Nc1ccccc1)C1CC1	5187	-4	0	-2	1	0
Cc1cccc(C(=O)OC(C)C(=O)N2CCN(Cc3ccccc3)CC2)c1 (centres undefined)	?	-40	nt	-2	11	-27
OC(c1ccc(Cl)c(Cl)c1)c1ncc(-c2ccc(Cl)cc2)[nH]1 (centres undefined)	3505	-3	nt	-5	7	-1
CSc1ccc(S(=O)(=O)NCC(=O)OCC(=O)NCc2cccs2)cc1[N+](=O)[O-]	?	-3	nt	-1	5	3
Cc1cccc(NC(=S)NCc2ccc3c(c2)cc(C)n3C)c1C	2076	-125	1	-74	19	47*
CC(NC(=O)c1ccc(Br)o1)c1ccccc1 (centres undefined)	3244	0	3	2	4	0
CSc1cccc(NS(=O)(=O)c2cc(Br)cnc2N)c1	5460	-1	7	-4	4	1
CC(C)Cn1c(CN2CCN(C(=O)c3ccco3)CC2)nc2c1c(=O)n(C)c(=O)n2C	3835	0	-4	-4	-21	0
CCn1c(=O)cc(SCC(=O)N2CCC(C)CC2)c2ccccc21	15393	4	-4	0	-9	?
CCN(CC)CC(=O)Nc1sc(C)cc1C(=O)c1ccccc1	3199	-2	-3	2	-5	1
CCC(C)(C)n1nnnc1C(c1ccncc1)N1CCN(c2cccc(OC)c2)CC1 (centres undefined)	8675	-10	-4	-4	-2	?
COC(=O)[C@]12C[C@H](CC(=O)N3CCN(C(=O)C4CC4)CC3)C(=O)N(CCc3ccc(OC)c(OC)c3)C1=C[C@H](C(C)C)O[C@@H]2C1CC1	nt	nt	nt	nt	-3	nt
O=C(c1ccccc1[N+](=O)[O-])N1CCC(Cc2ccccc2)CC1	22923*	-3	5	0	1	-2
FC(F)(F)c1ccccc1CN1CCN(Cc2ccccc2)CC1	5772	-7	4	-8	2	0
CCOC(=O)c1[nH]c2ccccc2c1NC(=O)c1ccc(S(=O)(=O)N(C)C)cc1	6050	0	-2	-3	-1	0
Cc1sc(-c2ccccn2)nc1OC(=O)c1ccc(F)cc1F	3596	9	3	-1	-1	2
COC(=O)[C@]12C[C@H](CC(=O)NCCc3ccccc3OC)C(=O)N(CCc3ccc(OC)c(OC)c3)C1=C[C@H](C1CCCC1)O[C@@H]2C	nt	nt	nt	nt	15	nt
